# Measured values as given in the supplement of paper PMC10037445.
# “And” between values parts separate entries of the source, which are not always exact repeats. Equal values may be shown once. The full ranking holds about 2,900 compounds; the median of “NF-kB SEAP reporter activity, fold change vs agonist alone” is about 0.99, and the highest 2% start at about 2.6. The sample as a whole holds a higher share of the highest values than the screen did.
# How the values were obtained:
# [1] = test system: RAW-Dual; assay: NF-kB SEAP reporter activity, fold change vs agonist alone; higher = enhanced NF-kB activity; conditions: library stock concentration (final ~1000-fold dilution): 10 mM
# Outline: (§1)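 Supernatant from RAW-Dual macrophages was read after 20 hours for IRF by QuantiLuc luminescence and for NF-κB by QuantiBlue absorbance at 620 nm. The cells (50,000 cells/well in DMEM, 384-well plates, 37 °C, 5% CO2) had received 50 nL of library stock by pin tool and, 1 h later, a PRR agonist. Reporter activity is expressed relative to agonist-alone wells as fold change, and wells were flagged cytotoxic if IncuCyte confluency was under 70% of agonist controls in both mask sets.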
# [2] = test system: RAW-Dual; assay: NF-kB SEAP reporter activity, fold change vs agonist alone; cytotoxicity flag (confluency mask): not cytotoxic; higher = enhanced NF-kB activity
# Outline: as §1
# [3] = test system: RAW-Dual; assay: NF-kB SEAP reporter activity, fold change vs agonist alone; cytotoxicity flag (confluency mask): cytotoxic (confluency <70% of control); higher = enhanced NF-kB activity
# Outline: as §1
# [4] = cytotoxicity flag (confluency mask): not cytotoxic, agonist: Imiquimod (TLR7) […]
# [5] = cytotoxicity flag (confluency mask): not cytotoxic, agonist: MPLA (TLR4) […]
# [6] = agonist: ODN 1826 (TLR9) 0.5 ug/mL
# [7] = agonist: Pam2CSK4 (TLR2/6) 0.1 ug/mL
# [8] = agonist: Pam3CSK4 (TLR2/1) 0.1 ug/mL
# [9] = cytotoxicity flag (confluency mask): cytotoxic (confluency <70% of control), agonist: Imiquimod (TLR7) […]
# [10] = cytotoxicity flag (confluency mask): cytotoxic (confluency <70% of control), agonist: MPLA (TLR4) […]
compound,measurement,setting,value
Cc1[nH]nc(C(F)(F)F)c1Cc1sc2c(c1C(=O)N1CC(C)(O)CO1)c(=O)n(C)c(=O)n2C(C)C (stereo not drawn),NF-kB SEAP reporter activity,[1]; [4],1.11
same,NF-kB SEAP reporter activity,[1]; [5],1.25
Cc1[nH]nc(C(F)(F)F)c1Cc1sc2c(c1C(=O)N1CC(C)(O)CO1)c(=O)n(C)c(=O)n2C(C)C (stereo not drawn) (library stock concentration (final ~1000-fold dilution): 10 mM),NF-kB SEAP reporter activity,[2]; agonist: LPS (TLR4) 0.1 ug/mL,1.81
same,NF-kB SEAP reporter activity,[2]; [6],1.27
same,NF-kB SEAP reporter activity,[2]; [7],0.918
same,NF-kB SEAP reporter activity,[2]; [8],1.06
CC1c2cccc(O)c2C(=O)C2=C(O)C3(O)C(=O)C(C(N)=O)=C(O)C(N(C)C)C3C(O)C21 (stereo not drawn) (library stock concentration (final ~1000-fold dilution): 10 mM),NF-kB SEAP reporter activity,[2]; agonist: LPS (TLR4) 0.1 ug/mL,1.81
same,NF-kB SEAP reporter activity,[2]; [6],0.966
same,NF-kB SEAP reporter activity,[2]; [7],0.896
same,NF-kB SEAP reporter activity,[2]; [8],0.885
Cc1cc(N=Nc2ccc(S(=O)(=O)Nc3ccccn3)cc2)c(N)cc1O,NF-kB SEAP reporter activity,[1]; [4],1.38
same,NF-kB SEAP reporter activity,[1]; [5],2.48
CCC(=O)OC1CC(=O)OC(C)C/C=C/C=C/C(O)C(C)CC(CC=O)C(OC2OC(C)C(OC3CC(C)(O)C(OC(=O)CC)C(C)O3)C(N(C)C)C2O)C1OC (stereo not drawn),NF-kB SEAP reporter activity,[1]; [4],0.961
same,NF-kB SEAP reporter activity,[1]; [5],1.07
Cc1cc(C)nc(NC(=S)N2CCN(Cc3ccc(C(F)(F)F)cc3)CC2)c1,NF-kB SEAP reporter activity,[1]; [4],0.758
same,NF-kB SEAP reporter activity,[1]; [5],0.954
CC1c2cccc(O)c2C(=O)C2=C(O)C3(O)C(=O)C(C(N)=O)=C(O)C(N(C)C)C3C(O)C21 (stereo not drawn),NF-kB SEAP reporter activity,[1]; [5],1.13
CC(=O)N1CCC(Nc2cc(C(=O)NCC(O)CN3CCc4ccccc4C3)ncn2)CC1 (stereo not drawn) (library stock concentration (final ~1000-fold dilution): 10 mM),NF-kB SEAP reporter activity,[2]; agonist: LPS (TLR4) 0.1 ug/mL,1.08
same,NF-kB SEAP reporter activity,[2]; [6],0.948
same,NF-kB SEAP reporter activity,[2]; [7],1.13
same,NF-kB SEAP reporter activity,[2]; [8],1.17
O=C(c1ccccc1)C(O)O (library stock concentration (final ~1000-fold dilution): 10 mM),NF-kB SEAP reporter activity,[2]; agonist: LPS (TLR4) 0.1 ug/mL,1.12
same,NF-kB SEAP reporter activity,[2]; [6],1.04
same,NF-kB SEAP reporter activity,[2]; [7],1.14
same,NF-kB SEAP reporter activity,[2]; [8],1.07
Cc1cc(N=Nc2ccc3c(c2)CCC(=O)N3)c(N)cc1O,NF-kB SEAP reporter activity,[1]; [4],1.35
same,NF-kB SEAP reporter activity,[1]; [5],1.77
CCC(=O)OC1CC(=O)OC(C)C/C=C/C=C/C(O)C(C)CC(CC=O)C(OC2OC(C)C(OC3CC(C)(O)C(OC(=O)CC)C(C)O3)C(N(C)C)C2O)C1OC (stereo not drawn) (library stock concentration (final ~1000-fold dilution): 10 mM),NF-kB SEAP reporter activity,[2]; agonist: LPS (TLR4) 0.1 ug/mL,0.93
same,NF-kB SEAP reporter activity,[2]; [6],1.02
same,NF-kB SEAP reporter activity,[2]; [7],1.06
same,NF-kB SEAP reporter activity,[2]; [8],1.21
Cc1cc(C)nc(NC(=S)N2CCN(Cc3ccc(C(F)(F)F)cc3)CC2)c1 (library stock concentration (final ~1000-fold dilution): 10 mM),NF-kB SEAP reporter activity,[2]; agonist: LPS (TLR4) 0.1 ug/mL,0.783
same,NF-kB SEAP reporter activity,[2]; [6],0.834
same,NF-kB SEAP reporter activity,[2]; [7],0.805
same,NF-kB SEAP reporter activity,[2]; [8],0.809
Cc1cc(N=Nc2ccc(S(=O)(=O)Nc3ccccn3)cc2)c(N)cc1O (library stock concentration (final ~1000-fold dilution): 10 mM),NF-kB SEAP reporter activity,[2]; agonist: LPS (TLR4) 0.1 ug/mL,3.77
same,NF-kB SEAP reporter activity,[2]; [6],2.32
same,NF-kB SEAP reporter activity,[2]; [7],0.966
same,NF-kB SEAP reporter activity,[2]; [8],2.13
CC(=O)N1CCC(Nc2cc(C(=O)NCC(O)CN3CCc4ccccc4C3)ncn2)CC1 (stereo not drawn),NF-kB SEAP reporter activity,[1]; [4],0.92
same,NF-kB SEAP reporter activity,[1]; [5],1.03
O=C(O)C1=C/C(=N\Nc2ccc(S(=O)(=O)Nc3ccccn3)cc2)C=CC1=O (library stock concentration (final ~1000-fold dilution): 10 mM),NF-kB SEAP reporter activity,[2]; agonist: LPS (TLR4) 0.1 ug/mL,1.65
same,NF-kB SEAP reporter activity,[2]; [6],1.26
same,NF-kB SEAP reporter activity,[2]; [7],0.969
same,NF-kB SEAP reporter activity,[2]; [8],0.851
O=C(O)C1=C/C(=N\Nc2ccc(S(=O)(=O)Nc3ccccn3)cc2)C=CC1=O,NF-kB SEAP reporter activity,[1]; [4],1.07
same,NF-kB SEAP reporter activity,[1]; [5],1.31
Cc1cc(N=Nc2ccc3c(c2)CCC(=O)N3)c(N)cc1O (library stock concentration (final ~1000-fold dilution): 10 mM),NF-kB SEAP reporter activity,[2]; agonist: LPS (TLR4) 0.1 ug/mL,1.42
same,NF-kB SEAP reporter activity,[2]; [6],1.33
same,NF-kB SEAP reporter activity,[2]; [7],0.692
same,NF-kB SEAP reporter activity,[2]; [8],1.22
O=C(c1ccccc1)C(O)O,NF-kB SEAP reporter activity,[1]; [5],1.19
COc1ccc2c(c1O)-c1c(O)c(OC)cc3c1C(C2)[N+](C)(C)CC3 (stereo not drawn) (library stock concentration (final ~1000-fold dilution): 10 mM),NF-kB SEAP reporter activity,[2]; agonist: LPS (TLR4) 0.1 ug/mL,1.1 and 1.18
same,NF-kB SEAP reporter activity,[2]; [6],0.935 and 1.11
same,NF-kB SEAP reporter activity,[2]; [7],1.01 and 1.08
same,NF-kB SEAP reporter activity,[2]; [8],0.967 and 1.08
CC(C)(NS(=O)(=O)c1ccc2c(Cl)cnc(NC(=N)N)c2c1)C(=O)O.Cl (library stock concentration (final ~1000-fold dilution): 10 mM),NF-kB SEAP reporter activity,[2]; agonist: LPS (TLR4) 0.1 ug/mL,1.1
same,NF-kB SEAP reporter activity,[2]; [6],1.01
same,NF-kB SEAP reporter activity,[2]; [7],0.913
same,NF-kB SEAP reporter activity,[2]; [8],0.764
CC(C)(NS(=O)(=O)c1ccc2c(Cl)cnc(NC(=N)N)c2c1)C(=O)O.Cl,NF-kB SEAP reporter activity,[1]; [4],0.99
same,NF-kB SEAP reporter activity,[1]; [5],0.923
Cl.Nc1ncccc1-c1nc2ccc(-c3ccccc3)nc2n1-c1ccc(C2(N)CCC2)cc1,NF-kB SEAP reporter activity,[1]; [9],1.7
same,NF-kB SEAP reporter activity,[1]; [10],1.8
Cl.Nc1ncccc1-c1nc2ccc(-c3ccccc3)nc2n1-c1ccc(C2(N)CCC2)cc1 (library stock concentration (final ~1000-fold dilution): 10 mM),NF-kB SEAP reporter activity,[3]; agonist: LPS (TLR4) 0.1 ug/mL,0.954
same,NF-kB SEAP reporter activity,[3]; [6],0.218
same,NF-kB SEAP reporter activity,[3]; [7],0.921
same,NF-kB SEAP reporter activity,[3]; [8],1.38
COc1cc2c(cc1OC)C1CC(OC(=O)C(N)C(C)C)C(CC(C)C)CN1CC2.Cc1ccc(S(=O)(=O)O)cc1.Cc1ccc(S(=O)(=O)O)cc1 (stereo not drawn) (library stock concentration (final ~1000-fold dilution): 10 mM),NF-kB SEAP reporter activity,[2]; agonist: LPS (TLR4) 0.1 ug/mL,1.11
same,NF-kB SEAP reporter activity,[2]; [6],0.207
same,NF-kB SEAP reporter activity,[2]; [7],0.856
same,NF-kB SEAP reporter activity,[2]; [8],0.889
COc1cc2c(cc1OC)C1CC(OC(=O)C(N)C(C)C)C(CC(C)C)CN1CC2.Cc1ccc(S(=O)(=O)O)cc1.Cc1ccc(S(=O)(=O)O)cc1 (stereo not drawn),NF-kB SEAP reporter activity,[1]; [4],1.07
same,NF-kB SEAP reporter activity,[1]; [5],1.11
CC1CCN(C(=O)CC#N)CC1N(C)c1ncnc2[nH]ccc12 (stereo not drawn),NF-kB SEAP reporter activity,[1]; [4],1.31
same,NF-kB SEAP reporter activity,[1]; [5],1.05
CC1CCN(C(=O)CC#N)CC1N(C)c1ncnc2[nH]ccc12 (stereo not drawn) (library stock concentration (final ~1000-fold dilution): 10 mM),NF-kB SEAP reporter activity,[2]; agonist: LPS (TLR4) 0.1 ug/mL,0.799
same,NF-kB SEAP reporter activity,[2]; [6],1.27
same,NF-kB SEAP reporter activity,[2]; [7],1.33
same,NF-kB SEAP reporter activity,[2]; [8],1.51
CC(=O)OC1CCC2(C)C(=CCC3C2CCC2(C)C(c4cccnc4)=CCC32)C1 (stereo not drawn),NF-kB SEAP reporter activity,[1]; [4],1.12
same,NF-kB SEAP reporter activity,[1]; [5],1.05
CC(=O)OC1CCC2(C)C(=CCC3C2CCC2(C)C(c4cccnc4)=CCC32)C1 (stereo not drawn) (library stock concentration (final ~1000-fold dilution): 10 mM),NF-kB SEAP reporter activity,[2]; agonist: LPS (TLR4) 0.1 ug/mL,0.898
same,NF-kB SEAP reporter activity,[2]; [6],1.06
same,NF-kB SEAP reporter activity,[2]; [7],0.97
same,NF-kB SEAP reporter activity,[2]; [8],1.97
COc1cc2oc(=O)ccc2c(OC)c1CC(O)C(C)(C)O (stereo not drawn) (library stock concentration (final ~1000-fold dilution): 10 mM),NF-kB SEAP reporter activity,[2]; agonist: LPS (TLR4) 0.1 ug/mL,1.11
same,NF-kB SEAP reporter activity,[2]; [6],0.972
same,NF-kB SEAP reporter activity,[2]; [7],1.08
same,NF-kB SEAP reporter activity,[2]; [8],1.38
COc1cc2oc(=O)ccc2c(OC)c1CC(O)C(C)(C)O (stereo not drawn),NF-kB SEAP reporter activity,[1]; [4],0.936
same,NF-kB SEAP reporter activity,[1]; [5],0.984
CC(C)(C)c1nc(-c2cccc(NS(=O)(=O)c3c(F)cccc3F)c2F)c(-c2ccnc(N)n2)s1,NF-kB SEAP reporter activity,[1]; [9],2.07
same,NF-kB SEAP reporter activity,[1]; [10],1.89
CC(C)(C)c1nc(-c2cccc(NS(=O)(=O)c3c(F)cccc3F)c2F)c(-c2ccnc(N)n2)s1.CS(=O)(=O)O,NF-kB SEAP reporter activity,[1]; [5],1.93
CC(C)(C)c1nc(-c2cccc(NS(=O)(=O)c3c(F)cccc3F)c2F)c(-c2ccnc(N)n2)s1.CS(=O)(=O)O (library stock concentration (final ~1000-fold dilution): 10 mM),NF-kB SEAP reporter activity,[2]; agonist: LPS (TLR4) 0.1 ug/mL,3.17
same,NF-kB SEAP reporter activity,[2]; [6],3.05
same,NF-kB SEAP reporter activity,[2]; [7],2.08
same,NF-kB SEAP reporter activity,[2]; [8],1.78
CC(C)(C)c1nc(-c2cccc(NS(=O)(=O)c3c(F)cccc3F)c2F)c(-c2ccnc(N)n2)s1 (library stock concentration (final ~1000-fold dilution): 10 mM),NF-kB SEAP reporter activity,[3]; agonist: LPS (TLR4) 0.1 ug/mL,3.02
same,NF-kB SEAP reporter activity,[3]; [6],3.35
same,NF-kB SEAP reporter activity,[3]; [7],2
same,NF-kB SEAP reporter activity,[3]; [8],1.57
